The source of these data is the supplement of paper PMC7801607.

Assay [1] relates to CHO. Description: % viability of CHO cells (MTT); higher = less toxic. The settings on record: 48 h. An outline of the steps: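 CHO cells were plated at 10^6 cells/well in 200 µL and allowed to attach overnight. Fresh medium with compound at 2 or 20 µM then replaced the old medium for 48 h. Percent viability, relative to untreated cells, came from a colorimetric tetrazolium (MTT) readout.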

Assay [2] relates to HepG2-A16-CD81. Description: % inhibition of HepG2 viability (CellTiter-Glo); higher = more toxic. The settings on record: 5 µM. On the technique in general: ATP-based viability assays read luminescence as a measure of living cells.
Assay [3] has as its system Plasmodium falciparum NF54 stage IV/V gametocytes. Description: % inhibition of gametocyte viability (PrestoBlue); higher = more inhibition. The settings on record: 48 h. An outline of the steps: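 In a single run, percent inhibition of gametocyte viability was calculated relative to vehicle and kill controls. The wells held 100 µL of Stage IV/V NF54 gametocytes at 2% gametocytaemia and 5% haematocrit, with compound at 1 or 5 µM. Plates stood at 37 °C in hypoxic conditions for 48 h. After that, 10 µL PrestoBlue was added for 2 h, and 70 µL of supernatant was transferred for fluorescence reading at 612 nm.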

In assay [4] the test system is Plasmodium falciparum NF54 asexual blood stage. Description: % inhibition of asexual blood stage proliferation (pLDH); higher = more inhibition. The settings on record: 72 h. An outline of the steps:
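Percent inhibition of asexual proliferation, normalised to controls, was determined in a screen repeated on two separate occasions. Plasmodium falciparum NF54 ring-stage cultures (1% haematocrit, 2% parasitaemia) received compound at 2 or 20 µM and were incubated for 72 h at 37 °C under 4% CO2, 3% O2 and 93% N2. A colorimetric parasite lactate dehydrogenase readout at 620 nm gave survival.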

Assay [5] concerns Plasmodium falciparum NF54 stage IV/V gametocytes. Description: % inhibition of gametocyte viability (ATP bioluminescence); higher = more inhibition. The settings on record: 24 h. An outline of the steps: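 Enriched stage IV/V NF54 gametocytes were exposed to compound at 1 or 5 µM for 24 h at 37 °C in 96-well plates. Percent inhibition of gametocyte viability was derived from a bioluminescent ATP readout, normalised to controls within a single run.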

Assay [6] shares this test system. Description: % inhibition of gametocyte viability (luciferase reporter); higher = more inhibition. The settings on record: 48 h. Put shortly:
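Luminescence from 30 µL lysate combined with 30 µL Promega luciferin substrate was recorded on a GloMax-Multi+ reader using 10 s integration. The lysate came from stage IV/V NF54-Pfs16-GFP-Luc gametocytes (2% gametocytaemia, 2% haematocrit) held with compound at 1 or 5 µM for 48 h at 37 °C under stationary, hypoxic conditions. Percent inhibition was normalised against controls run once.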
(In general: Reporter assays use an easily measured gene product as a stand-in for the process of interest.)

In assay [7] the test system is Plasmodium berghei ANKA liver stage in HepG2-A16-CD81. Description: % inhibition of liver stage parasite viability (luciferase); higher = more inhibition. The settings on record: 5 µM; 48 h. The procedure:
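Single-concentration screen of the MMV Pandemic Response Box. P. falciparum NF54 asexual blood stages: pLDH assay, 72 h at 37 °C, 2 and 20 µM, n=2. Stage IV/V gametocytes (NF54): luciferase reporter (NF54-Pfs16-GFP-Luc, 48 h), ATP bioluminescence (24 h) and PrestoBlue (48 h) at 1 and 5 µM, n=1. P. berghei liver stage (luciferase in HepG2-A16-CD81, 48 h post infection) at 5 µM, n=4. All normalised to DMSO and kill controls as % inhibition.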

The structures appear in SMILES notation. A value given as a limit tells only on which side of the number the result lay.
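Throughout, for % inhibition of HepG2 viability (CellTiter-Glo): HepG2-A16-CD81 hepatoma cells plated as in the liver-stage assay but without sporozoites, with DMSO wells as negative and 25 µM puromycin as positive control.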

For `O=C(NO)C1(CS(=O)(=O)c2ccc(Oc3ccc(Cl)cc3)cc2)CCOCC1`, the “% viability of CHO cells” value in assay [1] (2 µM) was 108%; in assay [1] (20 µM), 76.6%. Further, in assay [2], the “% inhibition of HepG2 viability” value was 7.05%. Besides, the “% inhibition of gametocyte viability” value in assay [3] (1 µM) was 22.6%; in assay [3] (5 µM), 28.2%; in assay [5] (1 µM), under 0%; in assay [5] (5 µM) it was under 0%; in assay [6] (1 µM) it was 2.48%; in assay [6] (5 µM) it was under 0%. Moreover, the “% inhibition of asexual blood stage proliferation” value in assay [4] (2 µM) is 28.1%; in assay [4] (20 µM) it was 34.1%. Besides, in assay [7], the “% inhibition of liver stage parasite viability” value came out at 35.5%.

Turning to `N[C@H](CCC(=O)N[C@@H](Cc1c[nH]c2ccccc12)C(=O)O)C(=O)O`, the entries for the “% viability of CHO cells” value in assay [1] (2 µM) and in assay [1] (20 µM) were 116% and 57.6%, respectively. Also, in assay [2], the “% inhibition of HepG2 viability” value is -8.85%. Besides, the “% inhibition of gametocyte viability” value in assay [3] (1 µM) was under 0%; in assay [3] (5 µM), 3.44%; in assay [5] (1 µM), 4.77%; in assay [5] (5 µM), under 0%; in assay [6] (1 µM), 6.42%; in assay [6] (5 µM), under 0%. The “% inhibition of asexual blood stage proliferation” value was found to be 28.8% in assay [4] (2 µM) and 43.7% in assay [4] (20 µM). Besides, the “% inhibition of liver stage parasite viability” value in assay [7] was found to be 21.3%.

Turning to `O=S(=O)(Nc1ccc(-n2cccc2)cc1)c1ccc(Cl)c(Cl)c1`, the figures for the “% viability of CHO cells” value in assay [1] (2 µM) and in assay [1] (20 µM) were 95% and 90.4%, respectively. Also, the “% inhibition of HepG2 viability” value in assay [2] is -0.822%. Moreover, the “% inhibition of gametocyte viability” value in assay [3] (1 µM), in assay [3] (5 µM), in assay [5] (1 µM), in assay [5] (5 µM), in assay [6] (1 µM) and in assay [6] (5 µM) was under 0% each time. Moreover, the “% inhibition of asexual blood stage proliferation” value in assay [4] (2 µM) was 6.75%; in assay [4] (20 µM), 24%. In addition, in assay [7], the “% inhibition of liver stage parasite viability” value turned out to be 38%.

On to `Nc1nc(O)c2ncn(COCCO)c2n1`, for which the results for the “% viability of CHO cells” value in assay [1] (2 µM) and in assay [1] (20 µM) were 98.5% and 121%, respectively. Further, the “% inhibition of HepG2 viability” value in assay [2] came to 1.64%. The “% inhibition of gametocyte viability” value in assay [3] (1 µM) was under 0%; in assay [3] (5 µM) it was 15.7%; in assay [5] (1 µM), under 0%; in assay [5] (5 µM), under 0%; in assay [6] (1 µM), under 0%; in assay [6] (5 µM) it was under 0%. Besides, the entries for the “% inhibition of asexual blood stage proliferation” value in assay [4] (2 µM) and in assay [4] (20 µM) were 21.3% and 31.7%, respectively. In assay [7], the “% inhibition of liver stage parasite viability” value was 26.7%.

Regarding `NC(=S)N/N=C/c1ncccc1N`, the results for the “% viability of CHO cells” value in assay [1] (2 µM) and in assay [1] (20 µM) were 111% and 48.6%, respectively. For the same compound, the “% inhibition of HepG2 viability” value in assay [2] was -22.6%. Besides, the “% inhibition of gametocyte viability” value was 80.3% in assay [3] (1 µM); 91.2% in assay [3] (5 µM); under 0% in assay [5] (1 µM); 15.5% in assay [5] (5 µM); 1.59% in assay [6] (1 µM); 5.86% in assay [6] (5 µM). The figures for the “% inhibition of asexual blood stage proliferation” value in assay [4] (2 µM) and in assay [4] (20 µM) were 73.5% and 78.5%, respectively.

Turning to `COc1cc(Cc2cnc(N)nc2N)cc(OC)c1OC`, the “% viability of CHO cells” value in assay [1] (2 µM) was 111%; in assay [1] (20 µM), 126%. Besides, the “% inhibition of HepG2 viability” value in assay [2] came out at 1.34%. For the same compound, the “% inhibition of gametocyte viability” value in assay [3] (1 µM) was 4.58%; in assay [3] (5 µM) it was 22.2%; in assay [5] (1 µM) it was 0.869%; in assay [5] (5 µM) it was under 0%; in assay [6] (1 µM) it was under 0%; in assay [6] (5 µM), under 0%. In addition, the “% inhibition of asexual blood stage proliferation” value in assay [4] (2 µM) came out at 23.4%; in assay [4] (20 µM), 33.1%. The “% inhibition of liver stage parasite viability” value in assay [7] worked out at 66.4%.

In the case of `CCOC(=O)N[C@@H]1CC[C@@H]2[C@@H](C1)C[C@H]1C(=O)O[C@H](C)[C@H]1[C@H]2/C=C/c1ccc(-c2cccc(F)c2)cn1`, the “% viability of CHO cells” value in assay [1] (2 µM) was determined as 72.3%; in assay [1] (20 µM) it was 62.2%. For the same compound, in assay [2], the “% inhibition of HepG2 viability” value came out at 7.92%. For the same compound, the “% inhibition of gametocyte viability” value is 15.9% in assay [3] (1 µM); -0.253% in assay [3] (5 µM); 17.7% in assay [5] (1 µM); 33% in assay [5] (5 µM); 7.62% in assay [6] (1 µM); 27.4% in assay [6] (5 µM). Also, the “% inhibition of asexual blood stage proliferation” value came out at 42.6% in assay [4] (2 µM) and 71.5% in assay [4] (20 µM). Further, in assay [7], the “% inhibition of liver stage parasite viability” value is 33.5%.

As to `O=C(NC(=O)N1CCCc2ccccc21)c1cccc(Cl)c1`, the “% viability of CHO cells” value was determined as 99.8% in assay [1] (2 µM) and 116% in assay [1] (20 µM). Moreover, the “% inhibition of HepG2 viability” value in assay [2] is 1.03%. Besides, the “% inhibition of gametocyte viability” value in assay [3] (1 µM), in assay [3] (5 µM), in assay [5] (1 µM), in assay [5] (5 µM), in assay [6] (1 µM) and in assay [6] (5 µM) was under 0% throughout. Further, the “% inhibition of asexual blood stage proliferation” value in assay [4] (2 µM) is -12.6%; in assay [4] (20 µM), 10.3%. In assay [7], the “% inhibition of liver stage parasite viability” value was found to be 11.4%.

As to `Cc1cc(CCOc2c(C)cc(-c3nnn(C)n3)cc2C)on1`, the “% viability of CHO cells” value was 100% in assay [1] (2 µM) and 105% in assay [1] (20 µM). Also, in assay [2], the “% inhibition of HepG2 viability” value is -1.96%. The “% inhibition of gametocyte viability” value in assay [3] (1 µM) was 26.4%; in assay [3] (5 µM), 21.8%; in assay [5] (1 µM) it was under 0%; in assay [5] (5 µM) it was under 0%; in assay [6] (1 µM), 4.37%; in assay [6] (5 µM), 32.2%. In addition, the “% inhibition of asexual blood stage proliferation” value in assay [4] (2 µM) came out at 12.7%; in assay [4] (20 µM) it was 31%. In assay [7], the “% inhibition of liver stage parasite viability” value stood at 33.8%.
